Source: PubChem BioAssay AID1626 (SRMLSC, 2009)
The whole screen tested about 220,000 compounds, of which about 2,000 (0.91%) were called active. Not shown: some 2% with an inconclusive outcome. No stated cut-off is given here; in the data, inconclusive means inhibition above about 80% without an active follow-up result; inactive means below that; test concentration not stated here. A selection follows. Measured potencies and affinities stand elsewhere.

Experiment: M. tuberculosis H37Rv growth inhibitors, H37Rv strain (AID 1626);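 further: bacteria incubated seven days before Alamar blue readout; 0% = bacteria only wells and 100% = bacteria with antibiotic wells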
Settings: stronger effect = higher value, concentration not given here

Compound | inhibition
Cc1cc2cc(C)c(SCC(=O)NCc3ccco3)nc2cc1C | 2.4% (inactive)
COC(=O)CCCC[C@H]1SC[C@H]2NC(=O)N[C@]21O | -9.41% (inactive)
COc1ccc(Cl)cc1C(=O)Nc1ccc(NC(=O)C(C)C)cc1 | 6.21% (inactive)
Cc1ccc(S(=O)(=O)n2c([N+](=O)[O-])cnc2C)c(C)c1C | 2.51% (inactive)
CC(=O)c1sc(NC(=O)c2cc3c(C)nn(-c4ccccc4)c3s2)nc1C | -3.28% (inactive)
Cc1nn(-c2ccccc2)c2sc(C(=O)O)cc12 | -2.71% (inactive)
Cc1ccc(Nc2nc(COC(=O)COc3ccc(C=O)cc3)cs2)cc1 | -1.49% (inactive)
C/C=C/c1ccc(OCC(=O)OCC)c(OC)c1 | 78.2% (inactive)
Cc1occc1-c1n[nH]c(=S)n1C | -11.2% (inactive)
NC(=O)C1CCN(C(=O)C2c3ccccc3C(=O)N3CCc4ccccc4C23)CC1 (stereo not given) | 1.51% (inactive)
COc1cccc(-c2nn(C)c3sc(C(=O)N4CCN(c5ccccn5)CC4)cc23)c1 | 60% (inactive)
COc1ccccc1N1CCN(c2ncc(C(=O)N3CCN(c4cccc(Cl)c4)CC3)c3ccccc23)CC1 | 95% (inactive)
CC(C)NC(=O)c1cnc(N2CCN(c3ccccn3)CC2)c2ccccc12 | 6.14% (inactive)
O=C(Nc1ccc(C(F)(F)F)cc1)c1cnc(N2CCN(c3ccccn3)CC2)c2ccccc12 | 65.3% (inactive)
Cn1nc(-c2ccc(Cl)cc2)c2cc(C(=O)N3CCN(c4ccccc4)CC3)sc21 | 7.8% (inactive)
O=C(c1cnc(N2CCN(c3ncccn3)CC2)c2ccccc12)N1CCN(c2ccccn2)CC1 | 1.07% (inactive)
O=C(NN1C(=O)C2C3C=CC(O3)C2C1=O)c1cccc(Br)c1 (stereo not given) | 5.77% (inactive)
Cc1c(C(=O)NCC2CCCO2)cccc1[N+](=O)[O-] (stereo not given) | 2.82% (inactive)
O=C(NCc1cccc(C(F)(F)F)c1)C1CCN(c2ncccn2)CC1 | -1.47% (inactive)
O=C(O)CCc1nc2ccccc2n(CCc2ccccc2)c1=O | -8.81% (inactive)
O=C(C1CC(c2ccc(F)cc2)=NO1)N1CCc2ccccc2C1 (stereo not given) | -0.85% (inactive)
O=C(c1cccc(F)c1)N1CCN(C(=O)c2nn3cccnc3c2Cl)CC1 | 0.18% (inactive)
O=C(c1ccc(F)cc1)C1CCN(C(=O)c2ccncc2)CC1 | -7.5% (inactive)
O=C(/C=N/O)Nc1ccc2sc3ccccc3c2c1 | 50.4% (inactive)
N#Cc1c2n(c3c(=O)n(CC(=O)c4ccc(Br)cc4)cnc13)CCCC2 | 1.64% (inactive)

Compound | inhibition
CC(C)CCN1CCN(Cc2nc(-c3ccccc3)cs2)CC1CCO (stereo not given) | 4.13% (inactive)
O=C(CSc1ncnc2nc[nH]c12)c1ccc([N+](=O)[O-])cc1 | -0.96% (inactive)
Cn1cnc([N+](=O)[O-])c1Sc1ncnc2nc[nH]c12 | 7.31% (inactive)
COc1cc(/C=N/NC(=O)c2cncc(Br)c2)ccc1OC(=O)c1ccc2c(c1)OCO2 | -4.21% (inactive)
COc1ccc2[nH]c(CN3CCC(CO)(CCOc4ccccc4)CC3)c(C)c2c1 | -2.25% (inactive)
COc1cccc(CC2(CO)CCCN(Cc3ccc(C)s3)C2)c1 (stereo not given) | 4% (inactive)
COc1cccc(CC2(CO)CCCN(Cc3cc4ccccc4[nH]3)C2)c1 (stereo not given) | 9.65% (inactive)
OCC1(CCOc2ccccc2)CCN(CC2=Cc3cc(Cl)ccc3OC2)CC1 | 6.89% (inactive)
COc1cc(OC)cc(C(=O)NCC(=O)OCC(=O)N2c3ccccc3NC(=O)C2(C)C)c1 | -1.81% (inactive)
COc1ccc(CN2CCN(CCCc3ccccc3)CC2)c(OC)c1 | 1.06% (inactive)
COc1cccc(C2C(C(=O)c3cc4cccc(OC)c4o3)=C(O)C(=O)N2c2cc(C)on2)c1OC (stereo not given) | -9.58% (inactive)
COc1cc2c(cc1OC)C(C)N(C(=O)c1cc3ccccc3o1)CC2 (stereo not given) | 3.79% (inactive)
Cc1cc(=O)oc2cc(OCC(=O)Nc3ccc(S(=O)(=O)N(C)C)cc3)ccc12 | -9.04% (inactive)
O=C(Nc1ccccc1)N1CCN(c2nc3ccccc3s2)CC1 | -10% (inactive)
O=C(Nc1ccc(F)cc1)N1CCN(c2nc3ccccc3s2)CC1 | 6.46% (inactive)
CC(=O)Cc1nsc(NC(=O)c2ccc(-c3ccc(Cl)cc3Cl)o2)n1 | -7.01% (inactive)
Cc1ccc(OCC(=O)N(Cc2cccs2)C2CCS(=O)(=O)C2)cc1C (stereo not given) | 1.52% (inactive)
CC(C)C1OC(c2cccc(NC(=O)c3cccs3)c2)OCC1(C)C (stereo not given) | 3.13% (inactive)
CCCCOc1ccc(CSCCN=C(N)N)cc1 | 10.7% (inactive)
CCCCCn1c(N)c(C(=O)NCCN2CCOCC2)c2nc3ccccc3nc21 | 27.3% (inactive)
Nc1c(C(=O)NCCN2CCOCC2)c2nc3ccccc3nc2n1Cc1ccccc1 | 13.8% (inactive)
Nc1c(C(=O)NCCN2CCOCC2)c2nc3ccccc3nc2n1CCc1ccccc1 | 34.9% (inactive)
COc1ccc(CCNC(=O)c2c(N)n(CCN3CCOCC3)c3nc4ccccc4nc23)cc1OC | 20.2% (inactive)
COc1ccc(CNC(=O)c2c(N)n(CCCN3CCOCC3)c3nc4ccccc4nc23)cc1 | 16.6% (inactive)
Nc1c(C(=O)NCc2ccc(F)cc2)c2nc3ccccc3nc2n1CCCN1CCOCC1 | 14.5% (inactive)
